# Data from PubChem BioAssay.
# Activity calls are given as the source filed them.
# Tests used:
# [1] = tested on: Plasmodium falciparum Sir2 (PF13_0152, Sir2A); assay: pfSir2 binders on small-molecule microarrays, primary screen, biochemical, small-molecule microarray, 635 nm fluorescence (AID 1098); conditions: small-molecule microarray binding, fluorescence 635 nm; higher = more signal;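 also: score merges spot fluorescence intensity with its signal-to-noise ratio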
# [2] = small-molecule microarray binders of probe aDKK1, primary screen, biochemical, biotinylated probe, 635/667 nm fluorescence (AID 1099); conditions: higher = more signal;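 also: score merges 667nm spot fluorescence with signal to noise across triplicate slides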
# [3] = small-molecule microarray binders of probe aCHRDL2, primary screen, biochemical, biotinylated probe, 635/667 nm fluorescence (AID 1100); conditions: higher = more signal
# [4] = splicing luciferase reporter signal modulators, primary screen, spliceosome inhibition project, cell-based, HEK293, splice +/- reporter (AID 1101); conditions: luminescence, 24 h, higher = more signal, called active from +8 up or from −8 down;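 also: HEK293 cells carrying a splicing-competent luciferase reporter gene; test concentration not given here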
# [5] = molecular target: Fibroblast growth factor 10 (Homo sapiens) (UniProt O15520); assay: FGF10 binders on small-molecule microarrays, primary screen, biochemical, small-molecule microarray, 635 nm fluorescence (AID 1102); conditions: FGF10 binding, fluorescence 635 nm, higher = more signal
# Fibroblast growth factor 10 (Homo sapiens), sequence (O15520 whole entry, looked up): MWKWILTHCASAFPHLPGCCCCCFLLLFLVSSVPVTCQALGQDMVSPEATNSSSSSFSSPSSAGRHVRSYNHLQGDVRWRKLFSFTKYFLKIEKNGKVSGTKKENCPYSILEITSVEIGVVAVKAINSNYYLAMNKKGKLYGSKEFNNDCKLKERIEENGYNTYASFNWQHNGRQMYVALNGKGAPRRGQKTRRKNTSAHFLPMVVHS
# [6] = tested on: glycogen synthase kinase-3 (GSK3A per assay name; protocol says GSK3B); assay: GSK3 binders on small-molecule microarrays, primary screen, biochemical, small-molecule microarray, 635 nm fluorescence, GSK3A (AID 1103); conditions: small-molecule microarray binding, fluorescence 635 nm; higher = more signal; also: the record names both GSK3A and GSK3B
# [7] = molecular target: Epidermal growth factor receptor (Homo sapiens) (UniProt P00533); assay: EGFR binders on small-molecule microarrays, primary screen, biochemical, small-molecule microarray, 635 nm fluorescence (AID 1104); conditions: EGFR binding, higher = more signal;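 also: score merges 667 nm emission intensity with spot signal to noise over triplicate slides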
# Epidermal growth factor receptor (Homo sapiens), sequence (P00533 whole entry, looked up): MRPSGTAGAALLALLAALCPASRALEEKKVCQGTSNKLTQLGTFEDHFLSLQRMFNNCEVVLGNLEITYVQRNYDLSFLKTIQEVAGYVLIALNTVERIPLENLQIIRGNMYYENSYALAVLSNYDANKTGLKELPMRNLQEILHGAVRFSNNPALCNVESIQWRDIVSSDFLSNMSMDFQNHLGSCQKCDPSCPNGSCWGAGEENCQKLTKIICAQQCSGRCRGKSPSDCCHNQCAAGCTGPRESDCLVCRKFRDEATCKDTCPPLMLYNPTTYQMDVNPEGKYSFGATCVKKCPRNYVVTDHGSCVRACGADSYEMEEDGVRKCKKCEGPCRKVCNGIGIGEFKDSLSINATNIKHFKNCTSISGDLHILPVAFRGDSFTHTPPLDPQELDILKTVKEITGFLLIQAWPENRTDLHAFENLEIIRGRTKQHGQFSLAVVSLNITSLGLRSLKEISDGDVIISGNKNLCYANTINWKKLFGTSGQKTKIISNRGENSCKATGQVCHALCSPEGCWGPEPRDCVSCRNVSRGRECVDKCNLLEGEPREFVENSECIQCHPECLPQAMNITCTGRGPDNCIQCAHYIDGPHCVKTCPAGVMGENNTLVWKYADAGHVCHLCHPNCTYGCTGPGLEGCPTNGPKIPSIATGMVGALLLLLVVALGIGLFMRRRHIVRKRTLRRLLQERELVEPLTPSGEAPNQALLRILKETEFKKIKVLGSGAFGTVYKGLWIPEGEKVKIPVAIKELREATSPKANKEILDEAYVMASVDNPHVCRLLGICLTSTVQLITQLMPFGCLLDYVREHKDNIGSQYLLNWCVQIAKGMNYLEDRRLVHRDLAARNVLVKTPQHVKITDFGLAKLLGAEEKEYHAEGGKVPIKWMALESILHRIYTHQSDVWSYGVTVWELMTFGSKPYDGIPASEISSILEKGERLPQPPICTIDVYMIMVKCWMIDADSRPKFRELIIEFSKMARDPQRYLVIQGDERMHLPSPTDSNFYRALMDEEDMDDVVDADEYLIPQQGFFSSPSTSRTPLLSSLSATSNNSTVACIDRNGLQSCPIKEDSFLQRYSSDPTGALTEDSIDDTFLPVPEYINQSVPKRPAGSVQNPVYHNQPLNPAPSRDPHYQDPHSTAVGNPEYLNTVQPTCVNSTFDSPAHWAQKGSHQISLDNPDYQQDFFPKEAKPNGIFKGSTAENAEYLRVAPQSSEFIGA
# [8] = molecular target: Follistatin-related protein 3 (Homo sapiens) (UniProt O95633); assay: FSTL3 binders on small-molecule microarrays, primary screen, biochemical, small-molecule microarray, 635 nm fluorescence (AID 1105); conditions: FSTL3 binding, higher = more signal;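 also: score merges emission near 667 nm and signal to noise per printed spot across three slides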
# Follistatin-related protein 3 (Homo sapiens), sequence (O95633 whole entry, looked up): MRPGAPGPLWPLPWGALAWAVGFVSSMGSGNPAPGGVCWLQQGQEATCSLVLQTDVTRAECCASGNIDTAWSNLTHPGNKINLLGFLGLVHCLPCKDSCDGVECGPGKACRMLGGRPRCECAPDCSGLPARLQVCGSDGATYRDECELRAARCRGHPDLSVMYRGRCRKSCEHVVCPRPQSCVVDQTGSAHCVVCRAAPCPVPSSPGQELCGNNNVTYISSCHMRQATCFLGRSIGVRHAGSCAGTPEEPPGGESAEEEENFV
# [9] = molecular target: Dickkopf-related protein 1 (Homo sapiens) (UniProt O94907); assay: DKK1 binders on small-molecule microarrays, primary screen, biochemical, small-molecule microarray, 635 nm fluorescence scan (AID 1106); conditions: DKK1 binding, higher = more signal;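 also: score merges emission near 667 nm with signal to noise over three replicate slides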
# Dickkopf-related protein 1 (Homo sapiens), sequence (O94907 whole entry, looked up): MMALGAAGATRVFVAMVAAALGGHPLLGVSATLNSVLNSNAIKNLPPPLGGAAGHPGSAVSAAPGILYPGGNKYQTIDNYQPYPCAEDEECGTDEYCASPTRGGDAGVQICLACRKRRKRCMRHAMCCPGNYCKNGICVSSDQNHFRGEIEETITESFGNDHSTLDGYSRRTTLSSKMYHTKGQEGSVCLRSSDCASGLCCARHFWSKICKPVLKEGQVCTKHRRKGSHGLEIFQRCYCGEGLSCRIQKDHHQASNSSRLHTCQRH
# [10] = tested on: Inhibin beta A chain (activin A); assay: INHBA (activin A) binders on microarrays, primary screen, biochemical, small-molecule microarray, 635 nm fluorescence scan (AID 1107); conditions: small-molecule microarray binding, higher = more signal;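 also: mouse activin A protein probed at 4.33 µg/mL on printed slides; score merges bound-protein fluorescence near 667 nm with spot signal-to-noise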
# [11] = tested on: Human papillomavirus type 1a protein E7 (residues 44-93); assay: HPV1a E7 fragment binders on microarrays, primary screen, biochemical, small-molecule microarray, residues 44-93, 635 nm fluorescence (AID 1108); conditions: small-molecule microarray binding, fluorescence 635 nm; higher = more signal;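 also: E7 fragment applied at 1 µg/mL in TBST for 1 h at 4 C; score combines spot fluorescence with its signal to noise ratio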
# [12] = modulators of HCV replicon luciferase signal, primary screen, HCV replication inhibitor project, Huh7 cells, luciferase reporter (AID 1109); conditions: 48 h, higher = more signal;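 also: huh7 hepatoma cells harbouring a luciferase neomycin HCV replicon reporter; luciferase luminescence as measure of HCV replicon replication; test concentration not given here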
# [13] = molecular target: Left-right determination factor 2 (Homo sapiens) (UniProt O00292); assay: LEFTY2 binders on small-molecule microarrays, primary screen, biochemical, small-molecule microarray, 635 nm fluorescence scan (AID 1110); conditions: LEFTY2 binding, higher = more signal
# Left-right determination factor 2 (Homo sapiens), sequence (O00292 whole entry, looked up): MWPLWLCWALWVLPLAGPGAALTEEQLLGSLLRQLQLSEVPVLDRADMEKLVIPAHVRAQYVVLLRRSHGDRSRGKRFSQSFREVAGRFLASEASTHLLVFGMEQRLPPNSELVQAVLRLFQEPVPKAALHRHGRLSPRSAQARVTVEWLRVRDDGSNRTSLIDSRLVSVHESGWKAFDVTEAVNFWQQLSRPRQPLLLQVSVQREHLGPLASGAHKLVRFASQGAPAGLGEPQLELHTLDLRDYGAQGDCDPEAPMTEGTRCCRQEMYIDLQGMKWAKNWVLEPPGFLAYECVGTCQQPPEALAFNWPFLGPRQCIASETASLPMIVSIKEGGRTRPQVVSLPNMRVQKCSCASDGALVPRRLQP
# [14] = molecular target: Calmodulin-1 (Homo sapiens) (UniProt P0DP23); assay: CALM1 binders on microarrays, EGTA buffer, profiling panel, biochemical, small-molecule microarray, Cy5-labelled CALM1 (AID 1111); conditions: Cy5-CALM1 binding fluorescence, higher = more signal;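 also: labelled calmodulin applied in Tris saline Tween buffer holding calcium plus EGTA and DTT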
# [15] = molecular target: Calmodulin-1 (Homo sapiens) (UniProt P0DP23); assay: calcium-bound CALM1 binders on microarrays, profiling panel, artefact control for SMM control-protein annotation, biochemical, small-molecule microarray, Cy5-labelled CALM1, plus calcium (AID 1112); conditions: Cy5-CALM1 binding fluorescence, higher = more signal;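 also: score merges spot fluorescence with signal to noise from triplicate slides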
# [16] = small-molecule microarray binders of probe aWnt5a, primary screen, biochemical, biotinylated probe, 635/667 nm fluorescence (AID 1113); conditions: higher = more signal;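 also: score merges 667 nm fluorescence intensity with signal-to-noise per printed feature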
# [17] = small-molecule microarray binders of probe aShh, primary screen, biochemical, biotinylated probe, 635/667 nm fluorescence (AID 1114); conditions: higher = more signal;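 also: probe is biotin-labelled aShh protein from a stem cell growth factor screen; measures binding of labelled protein to compounds printed on the slide; score merges feature fluorescence at 667 nm with signal-to-noise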
# [18] = small-molecule microarray binders of probe aNog, primary screen, biochemical, biotinylated probe, 635/667 nm fluorescence (AID 1115); conditions: higher = more signal;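 also: probe is biotinylated aNog protein used at 0.15 µg/mL for 1 h at 4 C; z-score combines 667 nm fluorescence of each spot with its signal to noise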
# [19] = molecular target: Torsin-1A-interacting protein 1 (Homo sapiens) (UniProt Q5JTV8); assay: LAP1 binders from COS7 cell lysate, primary screen, small-molecule microarray, 635/667 nm fluorescence (AID 1116); conditions: COS7-hLAP1 lysate binding, 635 nm fluorescence, higher = more signal
# Torsin-1A-interacting protein 1 (Homo sapiens), sequence (Q5JTV8 whole entry, looked up): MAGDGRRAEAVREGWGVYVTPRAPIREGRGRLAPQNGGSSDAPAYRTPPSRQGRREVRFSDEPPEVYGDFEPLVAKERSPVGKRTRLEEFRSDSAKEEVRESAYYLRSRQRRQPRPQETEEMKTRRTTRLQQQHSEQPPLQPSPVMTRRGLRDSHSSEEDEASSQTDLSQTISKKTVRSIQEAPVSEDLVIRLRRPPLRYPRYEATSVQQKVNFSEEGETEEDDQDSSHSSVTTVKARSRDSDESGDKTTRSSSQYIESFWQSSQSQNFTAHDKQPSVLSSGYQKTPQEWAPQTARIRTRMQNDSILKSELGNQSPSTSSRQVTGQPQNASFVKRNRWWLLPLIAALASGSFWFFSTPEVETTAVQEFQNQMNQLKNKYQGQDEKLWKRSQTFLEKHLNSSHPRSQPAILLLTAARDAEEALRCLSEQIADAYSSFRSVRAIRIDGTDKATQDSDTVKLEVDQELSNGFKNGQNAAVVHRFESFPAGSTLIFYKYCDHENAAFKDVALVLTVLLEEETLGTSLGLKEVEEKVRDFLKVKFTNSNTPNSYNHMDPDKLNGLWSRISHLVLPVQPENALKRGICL
# [20] = molecular target: Alpha-bungarotoxin (Bungarus multicinctus) (UniProt P60615); assay: alpha-bungarotoxin binders on microarray, profiling panel, artefact control for SMM control protein annotation, biochemical, small-molecule microarray, Alexa647 label, 635/667 nm fluorescence (AID 1117); conditions: alpha-BTX-A647 binding fluorescence, higher = more signal
# Alpha-bungarotoxin (Bungarus multicinctus), sequence (P60615 whole entry, looked up): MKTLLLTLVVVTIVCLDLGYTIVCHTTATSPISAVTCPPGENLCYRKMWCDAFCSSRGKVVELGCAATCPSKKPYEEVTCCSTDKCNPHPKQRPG
SMILES,composite z-score [1],composite z-score [2],composite z-score [3],z-score [4],composite z-score [5],composite z-score [6],composite z-score [7],composite z-score [8],composite z-score [9],composite z-score [10],composite z-score [11],z-score [12],composite z-score [13],composite z-score [14],composite z-score [15],composite z-score [16],composite z-score [17],composite z-score [18],composite z-score [19],composite z-score [20]
C[C@@H](c1ccccc1)N1C(=O)[C@H]2[C@H]3[C@H](O)[C@H](O)CC(=NNC(=O)OCc4ccccc4)[C@@H]3CC[C@H]2C1=O,0.404,-0.657,-1.57,0.574 (inactive),-0.0948,1.25,0.845,1.5,1.94,1.56,-0.347,-1.01,1.17,-1.16,-1.94,-0.158,0.0062,-0.545,-0.043,-0.716
CC(C)[C@@H](OCc1ccccc1)[C@H](C)C=NO[C@@H](C)c1cn([C@H](CO)Cc2ccccc2)nn1,0.38,-0.215,-0.357,0.357 (inactive),-0.045,0.148,-0.0006,0.105,-0.477,-0.245,0.402,-1.87,0.277,-0.38,-0.281,-0.135,-0.273,0.0715,0.217,-0.0804
O=C1C2=CC[C@H]3C(=O)N(c4ccc(F)cc4F)C(=O)[C@H]3[C@H]2[C@H](O)[C@@H]2O[C@H]12,0.305,-0.378,-0.778,-0.35 (inactive),0.472,0.578,0.347,0.453,0.658,-0.172,0.356,-0.155,0.662,-0.232,-0.773,-0.206,-0.352,-0.553,0.335,0.455
